In PubChem BioAssay (NCATS):
Results filed as inconclusive are left out. Where a call stands in place of a potency, no number is given. Values without a mark were called inactive. The source made the active and inactive calls. Calls come from the whole dose curve; as a rule, active = well fitted curve in the direction sought with a large enough effect; inconclusive = small, poorly fitted or top-dose-only effect, or another doubt; inactive = no such curve, though single readings can be large; an effect the other way counts as inactive or inconclusive.

Key:
[1] = tested on: Zika virus NS2B-NS3 protease; assay: Primary screen GU AMC qHTS for Zika virus inhibitors (AID 1347154); note: nearly all actives have a fitted effect of over 70% in size; note: potency is the fitted concentration of half-maximal effect
Summary of the method: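 Unlinked Zika NS2B hydrophilic domain/NS3 protease domain noncovalent complex (25 nM final) in 10 mM Tris-HCl pH 8.0, 0.01% Tween 20, with AMC peptide substrate. Fluorescence (ex 340, em 450 nm) change over 15 min, room temperature; percent inhibition fitted to 4-parameter Hill equation.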

[2] = tested on: Zika virus NS2B-NS3 protease (unlinked complex); assay: Primary screen GU Rhodamine qHTS for Zika virus inhibitors: Unlinked NS2B-NS3 protease assay (AID 1347159); note: nearly all actives have a fitted effect of over 60% in size; note: potency is the fitted concentration of half-maximal effect
Summary of the method: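 In dose–response format, inhibition of unlinked protease (25 nM) was measured with 1.5 microM bis-peptide Rhodamine110 substrate. Aprotinin served as the intraplate control.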

[3] = tested on: Zika virus NS2B-NS3 protease (linked construct); assay: Primary screen NINDS Rhodamine qHTS for Zika virus inhibitors (AID 1347160); note: nearly all actives have a fitted effect of over 55% in size
Summary of the method: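 Each compound, titrated, sat 15 min with 25 nM linked protease before 1.5 microM Rhodamine110 substrate went in. Fluorescence gain over the next 15 min, in pH 8.0 Tris with Tween 20, gave Hill-fitted curves.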

[4] = Confirmatory screen GU Rhodamine qHTS for Zika virus inhibitors qHTS (AID 1347157); note: nearly all actives have a fitted effect of over 70% in size; note: potency is the fitted concentration of half-maximal effect
Summary of the method: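 Percent inhibition derives from the 15-min fluorescence change (ex 480, em 540 nm), normalized to no-enzyme and no-inhibitor wells. Reactions contained 25 nM NS2B-NS3 complex and 1.5 microM substrate in 10 mM Tris-HCl pH 8.0.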

[5] = Confirmatory screen NINDS Rhodamine qHTS for Zika virus inhibitors (AID 1347161); note: nearly all actives have a fitted effect of over 60% in size; note: potency is the fitted concentration of half-maximal effect;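 for activity change, negative = inhibition: purified Zika NS2B-NS3 protease with linked NS2B cofactor domain and Rhodamine110 peptide substrate; series mostly up to about 110 µM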
Summary of the method: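 Kinetic fluorescence (Ex 480 nm, Em 540 nm) over 15 min with 1.5 microM Rhodamine110 peptide and 25 nM linked protease.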

[6] = qHTS to identify inhibitors of the type 1 interferon - major histocompatibility complex class I in skeletal muscle: primary screen against the NCATS Mechanism Interrogation Plate v5.0 (MIPE) Libary (AID 1347411); note: nearly all actives have a fitted effect of over 65% in size; note: potency is the fitted concentration of half-maximal effect
Summary of the method: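 IFN-beta-driven (4 ng/ml) HLA-B-HiBit expression in CRISPR-tagged C25cl48 myoblasts; compounds 11-pt, 1:3, max 46 uM, 24 hr exposure; lytic NanoLuc complementation luminescence.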

[7] = Tertiary RLuc qRT-PCR qHTS assay for Zika virus inhibitors (AID 1347169); note: top concentration of the series differs between compounds; nearly all actives have a fitted effect of over 55% in size
Summary of the method: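 Luminescence read-out: live-cell Renilla luciferase substrate applied to infected Vero cells, signal measured after 1-1.5 hrs. Cells had received compound before ZIKV-RLuc (Cambodian strain, MOI 1-2) infection and were incubated 48-72 hrs at 37 degrees C.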

COC(=O)Nc1ccc(-c2nc(N3CCOCC3)c3cnn(C4CCN(C(=O)OC)CC4)c3n2)cc1
Potency [1]: inactive

CC(C)(O)CC(=O)NCCn1ccc2ncnc(Nc3ccc(Oc4cccc(C(F)(F)F)c4)c(Cl)c3)c21
Potency [1]: inactive | Potency [2]: inactive

CCC(=O)N1CCN(c2ccc(-n3c(=O)ccc4cnc5ccc(-c6cnc7ccccc7c6)cc5c43)cc2C(F)(F)F)CC1
Potency [1]: inactive | activity change, negative = inhibition [2]: -9.09% [at 19.1 µM] | activity change, negative = inhibition [3]: -4.81% [at 10.7 µM]

Clc1ccc(C2(c3ccc(-c4cn[nH]c4)cc3)CCNCC2)cc1
Potency [1]: inactive | Potency [2]: inactive | Potency [3]: inactive

Cc1ccc(C(=O)N(CCCN)[C@@H](c2oc3cc(Cl)ccc3c(=O)c2Cc2ccccc2)C(C)C)cc1
Potency [1]: inactive

Cn1c(=O)c(-c2c(Cl)cccc2Cl)cc2cnc(Nc3cccc(C(=O)O)c3)nc21
Potency [1]: inactive | Potency [4]: 11.1 µM (active) | Potency [2]: 7.94 µM (active) | Potency [3]: inactive | Potency [5]: 13.9 µM (active) | Potency [6]: inactive

CCN1CCC(n2cc(CNc3cc(Cl)c4ncc(C#N)c(Nc5ccc(F)c(Cl)c5)c4c3)nn2)CC1
Potency [1]: inactive | Potency [2]: inactive | Potency [3]: inactive

CCNC(=O)CCCC=CC[C@@H]1[C@H](C=CC(O)CCc2ccccc2)[C@@H](O)C[C@@H]1O (stereo partly specified)
Potency [1]: inactive

CN1CCc2c(n(Cc3ccc(C(=O)NO)cc3)c3ccccc23)C1
Potency [1]: inactive | Potency [2]: inactive | Potency [3]: inactive

Cc1ccc2c(c1)C(=O)[C@]1(O)CCN(c3ccccc3)C1=N2
Potency [1]: inactive | Potency [4]: inactive | Potency [2]: inactive | Potency [5]: inactive | Potency [7]: inactive | Potency [6]: inactive

NC(=O)c1nnn(Cc2cc(Cl)c(C(=O)c3ccc(Cl)cc3)c(Cl)c2)c1N
Potency [1]: inactive

CCNC(=O)Nc1ccc(Oc2ncnc(N)c2C=NOC)cc1Cl
Potency [1]: inactive

NC1(C(=O)N[C@@H](CCO)c2ccc(Cl)cc2)CCN(c2ncnc3[nH]ccc23)CC1
Potency [1]: inactive | Potency [2]: inactive

O=C(O)C1=CO[C@@H](O[C@@H]2O[C@H](CO)[C@H](O)[C@H](O)[C@H]2O)[C@@H]2C(CO)=CC[C@H]12
Potency [1]: inactive

CN1[C@H]2CC[C@H]1CC(OC(=O)c1c[nH]c3ccccc13)C2 (stereo partly specified)
Potency [1]: inactive

COc1ccc2ccc(=O)oc2c1CC=C(C)C
Potency [1]: inactive

C[C@@]1(C(=O)Nc2ccc(F)nc2)CCCN1c1nc(Nc2cc(C3CC3)[nH]n2)c2cccn2n1
Potency [1]: inactive | Potency [2]: inactive

CN[C@@H]1[C@@H](O)[C@@H](O[C@@H]2[C@@H](O)[C@H](O[C@H]3O[C@H](CN)[C@@H](O)[C@H](O)[C@@H]3O)[C@@H](N)C[C@@H]2NC(=O)[C@@H](O)CN)OC[C@]1(C)O
Potency [1]: inactive

CC1(C)CC(=O)c2c(C(F)(F)F)nn(-c3ccc(C(N)=O)c(NC4CCC(O)CC4)c3)c2C1 (stereo unspecified)
Potency [1]: inactive | Potency [2]: inactive | Potency [3]: inactive

CN1CCC[C@H]1CCO[C@](C)(c1ccccc1)c1ccc(Cl)cc1
Potency [1]: inactive

Nc1ccc(-c2ccc3ncc4ccc(=O)n(-c5cccc(C(F)(F)F)c5)c4c3c2)cn1
Potency [1]: inactive | Potency [2]: inactive

O=C(Nc1cccc(C(F)(F)F)c1)Nc1cc(S(=O)(=O)NC2CC2)ccc1-c1ccsc1
Potency [1]: inactive | Potency [2]: 22.4 µM (active)

CC[C@H](CC#N)OC(=O)N[C@@H](C)c1cccc(NC(=O)Nc2ccc(-c3cnco3)c(OC)c2)c1
Potency [1]: inactive

CC(C)=CCCC(C)=CCCC(C)=CCCC(C)=CCCC(C)=CCCC(C)=CCCC(C)=CCCC(C)=CCCC(C)=CCO
Potency [1]: inactive

CC(C)CN(C[C@@H](O)[C@H](Cc1ccccc1)NC(=O)O[C@H]1CO[C@H]2OCC[C@H]21)S(=O)(=O)c1ccc(N)cc1
Potency [1]: inactive

Nc1ncnc2c1c(-c1cccc(OCc3ccccc3)c1)cn2C1CC(CN2CCC2)C1 (stereo unspecified)
Potency [1]: inactive | Potency [2]: inactive | Potency [3]: inactive

CN(C)c1nc(Cc2ccc(NC(=O)c3ccc(C(F)(F)F)cc3)cc2)nc(N(C)C)c1CC(=O)O
Potency [1]: inactive | Potency [2]: inactive

C[C@H](CCC(=O)O)[C@H]1CC[C@H]2[C@H]3[C@@H](CC[C@]12C)[C@@]1(C)CC[C@@H](O)C[C@H]1C[C@@H]3O
Potency [1]: inactive

CCN1C[C@H](C)n2c(c(O)c3c(=O)n(Cc4ccc(F)c(Cl)c4)nc(C(=O)NC)c32)C1=O
Potency [1]: inactive

Cc1[nH]c(C=C2C(=O)Nc3ccc(S(=O)(=O)N(C)c4cccc(Cl)c4)cc32)c(C)c1C(=O)N1CCN(C)CC1
Potency [1]: inactive

CNC1CCC(N(Cc2cccc(-c3ccncc3)c2)C(=O)c2sc3ccccc3c2Cl)CC1 (stereo unspecified)
Potency [1]: inactive | Potency [2]: inactive

Cn1cnc(-c2cc3nccc(Oc4ccc(NC(=S)NC(=O)Cc5ccccc5)cc4F)c3s2)c1
Potency [1]: inactive | Potency [2]: inactive | Potency [3]: inactive

O=c1[nH]c(=O)n([C@H]2C[C@@H](O)[C@@H](CO)O2)cc1I
Potency [1]: inactive

Cc1cnc(Nc2cccc(CN3CCOCC3)c2)nc1Nc1cccc(S(=O)(=O)NC(C)(C)C)c1
Potency [1]: inactive | Potency [2]: inactive | Potency [3]: inactive

CCCCn1c(=O)n(Cc2ccccc2F)c(=O)c2[nH]c(Cc3ccc(NC(C)=O)cc3)nc21
Potency [1]: inactive | Potency [2]: inactive

CCC(=O)OCC(=O)[C@@]1(OC(=O)CC)[C@@H](C)C[C@@H]2[C@H]3CCC4=CC(=O)C=C[C@]4(C)[C@@]3(F)[C@@H](O)C[C@@]21C
Potency [1]: inactive

CC1CCN(c2cc(N3CCN(C)CC3)ccc2NC(=O)c2cc(C#N)c[nH]2)CC1
Potency [1]: inactive | Potency [2]: inactive | Potency [3]: inactive

COc1c(C)cnc(Cn2cnc3c(Cl)nc(N)nc32)c1C
Potency [1]: inactive

OCCn1cc(-c2ccc3c(c2)CCC3=NO)c(-c2ccncc2)n1
Potency [1]: inactive

Cc1ccccc1C(C(=O)NC1CCCCC1)N(C(=O)CNc1ccc(C#N)cc1)c1cccc(F)c1 (stereo unspecified)
Potency [1]: inactive | Potency [2]: inactive | Potency [3]: inactive | Potency [6]: inactive

CCc1cccc(CC)c1NC(=O)N1Cc2[nH]nc(NC(=O)c3ccc(N4CCN(C)CC4)cc3)c2C1
Potency [1]: inactive | Potency [2]: inactive | Potency [3]: inactive | Potency [6]: 10.4 µM (active)

c1ccc(-c2oc3ncnc(NC[C@@H]4CCCO4)c3c2-c2ccccc2)cc1
Potency [1]: 30.4 µM (active) | Potency [2]: inactive | Potency [6]: inactive
